NadD inh: NadD (S. aureus) enzyme inhibition | 360,000 compounds, 0.78% hits | AID 602399 | purified NadD enzyme, colorimetric absorbance read-out | inhibition, % at 20 µM; in the data active = inhibition above about 26%
FAS TE block: FAS thioesterase (human) inhibition. P49327. recombinant FAS-TE, OMFH fluorogenic substrate, fluorescence endpoint. inhibition, % at 15 µM. 360,000 compounds, 0.67% hits. AID 602261;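 active = compounds whose normalised, plate-corrected inhibition of enzyme fluorescence in the single-dose primary screen is 50% or more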;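 note: 0% = DMSO with enzyme and 100% = substrate without enzyme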
NRP1-CendR mod: modulators of CendR peptide binding to human neuropilin-1. inhibition, % at 25 µM. FAM-RPARPAR peptide binding to NRP-1, fluorescence polarization. O14786. 360,000 compounds, 0.85% hits;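 active = inhibition or corrected inhibition above about 18%, plus a signal ratio from 0.5 to 1.5, limit read from the data, passing the limit was not always enough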
CRFBP-R2 block: antagonists of CRF-binding protein/CRF-R2 receptor complex; 350,000 compounds, 0.59% hits; AID 588475; HEK293 CRF-R2/CRF-BP, CRF-induced calcium fluorescence; inhibition, % at 11.8 µM;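 active = inhibition of the ligand-induced calcium signal above about 50% at the single tested concentration, limit read from the data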
Myeloid diff MLP: compounds promoting myeloid differentiation; ER-HoxA9 myeloid progenitors, lysozyme-GFP differentiation, flow cytometry; calls only at 10 µM; 360,000 compounds, 1% hits; AID 624256;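 active = normalized GFP-positive differentiation at or above the plate's own cutoff, the solvent-only control mean plus 3 SD; inconclusive = no clear call, values can overlap the other calls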;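 note: cells exposed to compound for four days before flow analysis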
Active calls of the source: *. Hits are enriched below; roughly 3.6% of the tested compounds scored in any of these assays.

How did Cc1c(Cl)ccc2c1NC(=O)C21NC(CCC(N)=O)[C@H]2C(=O)N(c3ccc(Cl)cc3)C(=O)[C@H]21 (stereo partly drawn) do in these assays?
NadD inh: 2; FAS TE block: 3; NRP1-CendR mod: 6; CRFBP-R2 block: 50*; Myeloid diff MLP: inactive

How did O=C(NC1CCS(=O)(=O)C1)c1ccc2c(c1)OCO2 (stereo not drawn) do in these assays?
NadD inh: -1; FAS TE block: -4; NRP1-CendR mod: 16; CRFBP-R2 block: 3; Myeloid diff MLP: inactive

How did O=C(Nc1cccnc1)c1ccc(-c2ccc(Cl)cc2)o1 do in these assays?
NadD inh: 2; FAS TE block: -4; NRP1-CendR mod: -9; CRFBP-R2 block: 57*; Myeloid diff MLP: inactive

Results for COc1cccc(-n2c(SCc3cc(=O)oc4cc(O)c(O)cc34)nc3ccccc3c2=O)c1 ?
NadD inh: 65*; FAS TE block: 25; NRP1-CendR mod: -60; CRFBP-R2 block: -20; Myeloid diff MLP: inactive

How did CN(C(=O)CSc1nnc(C(F)(F)F)n1C)c1c(N)n(Cc2ccccc2)c(=O)[nH]c1=O do in these assays?
NadD inh: -1; FAS TE block: -8; NRP1-CendR mod: 12; CRFBP-R2 block: 2; Myeloid diff MLP: inactive

What do the screens show for `CCCn1c(=N)n(CC(O)COc2ccc(C)cc2)c2ccccc21` (stereo not drawn)?
NadD inh: -4; FAS TE block: -3; NRP1-CendR mod: -1; CRFBP-R2 block: 51*; Myeloid diff MLP: inactive

How did Cc1ccc2nc(-c3ccc(NC(=O)COC(=O)c4ccco4)cc3)sc2c1 do in these assays?
NadD inh: -2; FAS TE block: -9; NRP1-CendR mod: -10; CRFBP-R2 block: 1; Myeloid diff MLP: inactive

Results for Nc1nc(CCOc2ccc(F)cc2)cs1 ?
NadD inh: 2; FAS TE block: -4; NRP1-CendR mod: -8; CRFBP-R2 block: -4; Myeloid diff MLP: inactive

What do the screens show for `Cc1cc(SCC(=O)OCC(=O)N2CCN(C(=O)c3ccco3)CC2)c(C)cc1Br`?
NadD inh: -8; FAS TE block: 0; NRP1-CendR mod: 3; CRFBP-R2 block: 8; Myeloid diff MLP: inactive

What do the screens show for `O=C(Cc1ccccc1)NN=Cc1ccccc1`?
NadD inh: 4; FAS TE block: -2; NRP1-CendR mod: 7; CRFBP-R2 block: 4; Myeloid diff MLP: inactive

Results for CN(CC(=O)Nc1cccc(F)c1)C(=O)c1ccccc1OCC(=O)Nc1cccc(C(F)(F)F)c1 ?
NadD inh: -9; FAS TE block: 7; NRP1-CendR mod: 3; CRFBP-R2 block: -4; Myeloid diff MLP: inactive

How did Cc1csc(-c2nc3ccccc3n2C(C(=O)NC(C)(C)C)c2ccccc2)c1 (stereo not drawn) do in these assays?
NRP1-CendR mod: -17; Myeloid diff MLP: inactive

How did Cc1cccc(CN2CCN(C3CN(Cc4cn(Cc5cccc(Cl)c5)nn4)S(=O)(=O)C3)CC2)c1 (stereo not drawn) do in these assays?
NadD inh: -6; FAS TE block: -3; NRP1-CendR mod: 23*; Myeloid diff MLP: inactive

Results for CCCCc1nc2cc(C(=O)N3CCN(c4nc(C)cnc4C)CC3)ccc2o1 ?
NadD inh: -5; FAS TE block: 11; NRP1-CendR mod: 10; CRFBP-R2 block: 6; Myeloid diff MLP: inactive

What do the screens show for `Cc1ccc(-c2nnc(Nc3ccc4c(c3)OCO4)c3ccccc23)cc1S(=O)(=O)NCCO`?
NadD inh: 4; FAS TE block: 0; NRP1-CendR mod: -1; CRFBP-R2 block: -1; Myeloid diff MLP: inactive

How did Cn1cnnc1SCC(=O)Nc1cc(C(F)(F)F)ccc1N1CCOCC1 do in these assays?
NadD inh: 6; FAS TE block: -1; NRP1-CendR mod: 6; CRFBP-R2 block: 8; Myeloid diff MLP: inactive

What do the screens show for `Cc1ccc(NC(=O)c2ccc(Cl)cc2[N+](=O)[O-])nc1`?
NadD inh: -2; FAS TE block: -7; NRP1-CendR mod: -2; CRFBP-R2 block: 0; Myeloid diff MLP: inconclusive

What do the screens show for `COC(=O)C1=C(C)NC(C)=C(C(=O)OC)C1/C=C/c1ccccc1`?
NadD inh: -9; FAS TE block: 12; NRP1-CendR mod: -7; CRFBP-R2 block: 53*; Myeloid diff MLP: inactive

What do the screens show for `Oc1ccc(/C=N/Nc2ccnc3cc(Cl)ccc23)cc1O`?
NadD inh: 18; FAS TE block: -32; NRP1-CendR mod: -11; CRFBP-R2 block: -44; Myeloid diff MLP: inactive

How did COc1ccc(NS(=O)(=O)c2cc(NC(=O)Cc3n[nH]c(=O)c4ccccc34)ccc2OC)cc1 do in these assays?
NadD inh: 11; FAS TE block: -5; NRP1-CendR mod: 7; CRFBP-R2 block: -20; Myeloid diff MLP: inactive

How did CCN1C(=O)[C@H]2[C@H]3CN=C(SCc4ccc(C#N)cc4)N3[C@@](Cc3ccccc3)(C(=O)OC)[C@H]2C1=O do in these assays?
NadD inh: 8; FAS TE block: -15; NRP1-CendR mod: -6; CRFBP-R2 block: -4; Myeloid diff MLP: inactive

What do the screens show for `C=CCNC(=S)/N=c1/ccccn1CCC`?
NadD inh: 0; FAS TE block: -3; NRP1-CendR mod: -7; CRFBP-R2 block: -5; Myeloid diff MLP: active

How did C[C@@H]1CC=C[C@@H]2[C@H]1C(=O)N(Cc1ccccc1)[C@H]2c1cccc(Br)c1 do in these assays?
NadD inh: -4; FAS TE block: 27; NRP1-CendR mod: 9; CRFBP-R2 block: 72*; Myeloid diff MLP: inactive

Results for N#Cc1cccc(NC(=O)CCNS(=O)(=O)c2ccc3[nH]c(=O)oc3c2)c1 ?
NadD inh: -1; FAS TE block: -7; NRP1-CendR mod: -8; CRFBP-R2 block: -17; Myeloid diff MLP: inactive

How did Nc1c(N(CCC2=CCCCC2)C(=O)c2ccc([N+](=O)[O-])o2)c(=O)[nH]c(=O)n1Cc1ccccc1 do in these assays?
NadD inh: 15; FAS TE block: 23; NRP1-CendR mod: -21; CRFBP-R2 block: -1; Myeloid diff MLP: active

How did CC1C/C(=N\NC(=O)c2ccc([N+](=O)[O-])cc2)CC(C)(C)C1 (stereo not drawn) do in these assays?
NadD inh: -4; FAS TE block: 27; NRP1-CendR mod: 3; CRFBP-R2 block: 72*; Myeloid diff MLP: inactive

What do the screens show for `CN(Cc1cc(Cl)cc(Cl)c1)[C@H]1C[C@H]2c3[nH]c4ccccc4c3CCN2C(=O)[C@H]1CO`?
NadD inh: 11; FAS TE block: 14; NRP1-CendR mod: 7; CRFBP-R2 block: 7; Myeloid diff MLP: inactive

Results for CN(C)CCNC(=O)c1cccc(-c2cnc3c(NC=O)cc(-c4cccs4)cn23)c1 ?
NadD inh: 12; FAS TE block: -4; NRP1-CendR mod: -20; Myeloid diff MLP: inactive

What do the screens show for `COc1ccc(C(=O)O/N=C(\N)Cc2ccc(Cl)c(Cl)c2)cc1OC`?
NadD inh: -10; FAS TE block: 8; NRP1-CendR mod: -10; CRFBP-R2 block: 110*; Myeloid diff MLP: inactive

What do the screens show for `CCOc1ccc(C(C)=O)cc1COC(=O)CCc1cc(OC)c(OC)c(OC)c1`?
NadD inh: -8; FAS TE block: -3; NRP1-CendR mod: -5; CRFBP-R2 block: 4; Myeloid diff MLP: inactive

How did CN(Cc1ccccc1)Cc1nc2c([nH]1)c(=O)n(C)c(=O)n2C do in these assays?
NadD inh: -3; FAS TE block: -6; NRP1-CendR mod: 7; CRFBP-R2 block: -13; Myeloid diff MLP: active

Source: PubChem
